Sfp inh = qHTS Assay for Inhibitors of Bacillus subtilis Sfp phosphopantetheinyl transferase (PPTase). 4'-phosphopantetheinyl transferase ffp (Bacillus subtilis), Q9F4F7. Biochemical Sfp PPTase activity, qHTS. Potency, µM, without a hit: largest response in the series, negative = inhibition, usual class: inhibitors. 3.5% of 310,000 active;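 note: the enzyme is Sfp with the accession as filed and its product quenches rhodamine fluorescence; potency is the fitted concentration of half-maximal effect; 0% = enzyme reaction without inhibitor and -100% = no enzyme wells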
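Step 1, compound plus 15 nM Sfp-PPTase, 15 min, room temperature. Step 2, add rhodamine-CoA (5 uM) and BHQ-2-YbbR (12.5 uM). Step 3, read 525/598 nm fluorescence at 0 and 30 min.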
PLK1 PBD block = qHTS for Inhibitors of PLK1-PDB (polo-like kinase 1 - polo-box domain): Primary Screen; Serine/threonine-protein kinase PLK1 (Homo sapiens), P53350; Plk1 PBD binding of FITC phosphopeptide, fluorescence polarization; Potency, µM, for the others: max response, negative = inhibition, hits mostly inhibitors; 2.8% of 360,000 active; note: potency is the fitted concentration of half-maximal effect; series mostly up to about 57 µM; % is set by controls: 0 for no effect and ±100 for the full control effect; nearly all actives have a fitted effect of over 65% in size
Target sequence (P53350 whole entry, looked up, the tested form may be a part): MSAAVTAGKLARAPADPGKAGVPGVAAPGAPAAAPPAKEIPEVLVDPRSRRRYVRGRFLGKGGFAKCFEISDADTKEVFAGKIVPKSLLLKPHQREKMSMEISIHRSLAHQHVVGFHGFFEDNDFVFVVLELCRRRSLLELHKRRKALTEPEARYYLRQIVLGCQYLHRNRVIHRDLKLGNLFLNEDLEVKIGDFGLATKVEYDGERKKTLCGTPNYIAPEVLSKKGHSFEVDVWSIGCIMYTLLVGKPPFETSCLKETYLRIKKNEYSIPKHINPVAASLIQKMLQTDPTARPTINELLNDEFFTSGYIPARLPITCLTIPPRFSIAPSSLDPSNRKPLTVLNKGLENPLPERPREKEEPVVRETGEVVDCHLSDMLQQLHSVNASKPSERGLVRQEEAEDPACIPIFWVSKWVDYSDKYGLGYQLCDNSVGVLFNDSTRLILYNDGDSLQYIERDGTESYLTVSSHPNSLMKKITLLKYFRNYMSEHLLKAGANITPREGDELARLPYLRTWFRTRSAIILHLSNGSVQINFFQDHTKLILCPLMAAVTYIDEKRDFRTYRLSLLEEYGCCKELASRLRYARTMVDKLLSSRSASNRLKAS
JMJD2A Tudor inh = qHTS Assay for Inhibitors of JMJD2A-Tudor Domain; Lysine-specific demethylase 4A (Homo sapiens), O75164; AlphaScreen JMJD2A-Tudor / H3K4me3 peptide binding; Potency, µM (top dose mostly 114 µM), for the others: top-dose activity change, negative = inhibition, most hits filed as inhibitors; 4.4% of 390,000 active; note: potency is the fitted concentration of half-maximal effect; % is set by controls: 0 for no effect and ±100 for the full control effect; nearly all actives have a fitted effect of over 50% in size
BAZ2B block = qHTS Assay for Inhibitors of BAZ2B; AlphaScreen BAZ2B-H3K14Ac peptide displacement; Potency, µM (titrated, usually from 114 µM), for inactives: at the highest dose activity change, negative = inhibition, hits mostly inhibitors; AID 504333, 2011; 4.4% of 360,000 active; Bromodomain adjacent to zinc finger domain protein 2B (Homo sapiens), Q9UIF8; note: potency is the fitted concentration of half-maximal effect; % is set by controls: 0 for no effect and ±100 for the full control effect; nearly all actives have a fitted effect of over 60% in size
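Multi-concentration screen (max 110 uM) measuring displacement of acetylated histone H3 peptide from BAZ2B by AlphaScreen, using 50 nM protein, 50 nM peptide and 10 ug/mL streptavidin donor plus Ni-chelate acceptor beads.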
HP1b binding inh = HTS for Inhibitors of HP1-beta Chromodomain Interactions with Methylated Histone Tails | Chromobox protein homolog 1 (Homo sapiens), P83916 | AID 540317, 2011 | 0.56% of 390,000 active | AlphaScreen HP1-beta / biotin-H3K9me3 peptide binding | Potency, µM (titrated, usually from 114 µM), inactives show at the highest dose activity change, negative = inhibition, actives largely listed as inhibitors; note: potency is the fitted concentration of half-maximal effect; nearly all actives have a fitted effect of over 70% in size
Target sequence (P83916 whole entry, looked up): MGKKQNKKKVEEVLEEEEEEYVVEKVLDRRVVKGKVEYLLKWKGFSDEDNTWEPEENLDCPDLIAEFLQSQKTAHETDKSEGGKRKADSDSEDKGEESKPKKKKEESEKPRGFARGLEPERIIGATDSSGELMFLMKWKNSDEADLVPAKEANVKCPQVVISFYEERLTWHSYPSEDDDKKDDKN
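Compound inhibition of the preformed complex between 50 nM HP1-beta and 50 nM biotinylated H3K9me3 peptide was read by AlphaScreen. Buffer was PBS pH 7.4 with 0.01% Tween-20. Incubations ran 30 min at room temperature, with 10 ug/mL donor/acceptor beads.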
G9a inh-1 = qHTS Assay for Inhibitors of Histone Lysine Methyltransferase G9a | Histone-lysine N-methyltransferase EHMT2 (Homo sapiens), Q96KQ7 | AID 504332, 2011 | G9a H3K9 monomethylation, AlphaScreen, 2 h | 8.8% of 350,000 active | Potency, µM (series often up to 102 µM), for the others: at the highest dose activity, negative = inhibition, actives largely listed as inhibitors; note: potency is the fitted concentration of half-maximal effect; % is set by controls: 0 for no effect and ±100 for the full control effect; nearly all actives have a fitted effect of over 75% in size
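Using a bead-based AlphaScreen, monomethylated H3K9 product from 2 h room-temperature reactions (G9a 20 nM, peptide 500 nM, SAM 20 uM) was detected with 0.5 ug/mL rabbit anti-H3K9me1 antibody.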
JMJD2E confirm = Confirmation qHTS Assay for Inhibitors of Human Jumonji Domain Containing 2E (JMJD2E). shares compounds with JMJD2A Tudor inh. Recombinant JMJD2E, FDH-coupled NADH fluorescence (FDH is formaldehyde dehydrogenase). Potency, µM (highest dose often 56.8 µM), inactives show at the highest dose activity change, negative = inhibition, actives largely listed as inhibitors. 93% of 140 active
FDH inh = Counterscreen for JMJD2E Inhibitors: qHTS Assay for Inhibitors of Formaldehyde Dehydrogenase (FDH). FDH enzyme assay, NADH fluorescence kinetic. shares compounds with JMJD2A Tudor inh. 10% of 140 active. Potency, µM (highest dose often 56.7 µM), for inactives: top-dose activity, negative = inhibition, actives largely listed as inhibitors
G9a inh-2 = qHTS Assay for Inhibitors of Histone Lysine Methyltransferase G9a: Hit Confirmation; shares compounds with JMJD2A Tudor inh; G9a H3K9 monomethylation, AlphaScreen, 2 h; Potency, µM, most hits filed as inhibitors; 89% of 370 active; AID 588344, 2011; note: potency is the fitted concentration of half-maximal effect; nearly all actives have a fitted effect of over 65% in size
* hit, by the source's call; ? = inconclusive; . = no result shown; [ ] = remark or other dose. Hits are enriched below; roughly 12% of the tested compounds scored in any of these assays. Calls come from the whole dose curve; as a rule, active = well fitted curve in the direction sought with a large enough effect; inconclusive = small, poorly fitted or top-dose-only effect, or another doubt; inactive = no such curve, though single readings can be large; an effect the other way counts as inactive or inconclusive.

SMILES	Sfp inh	PLK1 PBD block	JMJD2A Tudor inh	BAZ2B block	HP1b binding inh	G9a inh-1	G9a inh-2	others
COc1ccc(NCc2nnc(SCC(=O)c3ccc(OC)cc3)n2C)cc1	-8.5%	-22.1%	56.2µM*	-0.6%	18.4%	?	11.2*
COc1ccccc1C(=O)Nc1ccc(-c2nnc(SCC(=O)O)n2C)cc1	7.4%	-12.5%	100µM*	?	30.3%	?	7.96*
O=C1C2C3C=CC(CO)(O3)C2C(=O)N1c1ccccc1-c1ccccc1 (stereo unspecified)	1.12µM*	7.52µM*	17.8µM*	9.3%	?	0.316µM*	0.224*
CC(c1ccccn1)C(C)(O)C(C)c1ccccn1 (stereo unspecified)	.	3.3%	-3.4%	.	28.9%	.	.
Cc1nn2c(=O)cc(COC(=O)c3cccs3)nc2s1	.	.	-16.3%	-12.9%	-17.0%	10.1%[59 µM]	.
COC(=O)c1sc(NC(=S)NC(=O)c2ccc(F)cc2)nc1C	4.0%	.	.	-21.4%	.	-0.5%[59 µM]	.
COc1ccc(NC(=O)c2ccc(-c3ccc(C(C)=O)cc3)o2)cn1	.	-17.7%	-27.4%	2.2%	-19.3%	1.58µM*	?
CC1=NN(c2nc3ccccc3[nH]2)C(=O)C1Cc1ccccc1 (stereo unspecified)	20.5%	-11.4%	50.1µM*	22.4µM*	34.8%	?	.	JMJD2E confirm=5.76µM*;FDH inh=?
COc1cc2c(cc1OC)-c1cc3cc(OC)c(OC)cc3c(=O)n1CC2	16.4%	.	.	.	.	.	.
CCN(CC)c1ccc(NC(=O)COC(=O)c2ccc3ccccc3n2)cc1	?	-8.2%	?	50.1µM*	?	?	6.31*
COc1ccc(C2Nc3ccccc3C(=O)N2NS(=O)(=O)c2ccc(C)cc2)c(OC)c1 (stereo unspecified)	17.2%	-13.4%	-13.1%	9.7%	-4.0%	-1.7%	.
O=C(CCN1CCC(c2ccccc2)C1)c1ccc2c(c1)OCCO2 (stereo unspecified)	50.1µM*	5.97µM*	-23.7%	?	13.2%	7.94µM*	5.13*
CN(C)CCCN(C(=O)c1ccco1)c1nc2ccc(F)cc2s1	3.6%	-4.4%	-9.1%	.	25.3%	?	.
CCOC(=O)c1ccc(NC(=O)N2CCN(Cc3ccccc3)CC2)cc1	3.7%	-16.8%	-11.8%	10.8%	37.3%	12.3%	.
Cn1c(SCC(=O)NCc2ccccc2)nnc1-c1ccc(NC(=O)CCc2ccccc2)cc1	13.9%	-10.3%	-13.4%	?	20.4%	?	11.2*
CN(C)c1ccc(NC(=O)Nc2cccc(Cl)c2)cc1	-9.3%	-10.3%	?	39.8µM*	-31.0%	1.12µM*	1.42*
O=C(NCCc1ccc(F)cc1)c1cccc(NC(=O)c2ccccc2)c1	5.8%	-5.0%	-13.0%	-16.7%	42.7%	34.6%	.
O=C(NC(NC1CCS(=O)(=O)C1)C(=O)c1cccs1)c1ccccc1 (stereo unspecified)	10.9%	-5.5%	-15.4%	-6.3%	28.1%	5.8%[12.7 µM]	.
C[C@H](NC(=O)C1CCN(S(=O)(=O)c2ccccc2)CC1)C(=O)NCc1ccco1	12.1%	-14.1%	-3.4%	-6.4%	20.1%	3.6%[0.0925 µM]	.
CCCCC[C@H](O)/C=C/C=C/C=C/[C@@H](O)C/C=C\CCCC(=O)O	-8.5%	.	.	.	.	.	.
O=C(Cc1ccccc1)Nc1sc2c(c1C(=O)Nc1ccc(Cl)cc1)CCCC2	.	.	?	?	?	0.316µM*	1.82*
CN(C)c1ccc(NC(=O)C2(c3cccs3)CCOCC2)cc1	.	.	?	39.8µM*	-14.6%	2.82µM*	7.08*
Cc1c(C)n(Cc2ccc(F)cc2)c2ccc(C(=O)N3CCN(c4ccc(F)cc4)CC3)cc12	.	.	?	-37.7%	13.6%	-43.5%[59 µM]	.
CCc1ccc(CNC(=O)CN2C(=O)c3cccnc3Oc3ccc(Cl)cc32)cc1	.	.	-6.9%	-5.5%	13.5%	-4.7%[59 µM]	.
O=S(=O)(NN1CCOCC1)c1ccc(Br)cc1	0.6%	7.52µM*	-3.4%	-0.3%	40.4%	0.398µM*	1.59*
SMILES	Sfp inh	PLK1 PBD block	JMJD2A Tudor inh	BAZ2B block	HP1b binding inh	G9a inh-1	G9a inh-2	others
CCN(CC)c1ccc(NC(=O)Cn2c3ncccc3c(=O)n2-c2ccccc2)c(C)c1	.	.	-18.8%	-2.5%	12.5%	?	.
CCn1c2ccccc2c2cc(CN3CCN(Cc4ccc(Br)cc4)CC3)ccc21	.	.	4.47µM*	25.1µM*	?	0.891µM*	25.1*
COc1ccccc1CNC(=O)c1ccc2c(=O)n(CC3CCCO3)c(=S)[nH]c2c1 (stereo unspecified)	19.1%	-7.1%	-2.8%	6.3%	28.2%	9.1%	.
COc1cccc(C(NC(=O)c2ccccc2F)NC(=O)c2ccccc2F)c1	?	-3.9%	-8.8%	8.2%	9.7%	-4.4%	.
CCOC(=O)c1ccc(S(=O)(=O)N2CCN(Cc3cc4c(cc3O)OCO4)CC2)cc1	.	-16.0%	-21.1%	-33.6%	11.4%	0.398µM*	0.893*
CCN(CC)c1ccc(NC(=O)COC(=O)c2cccs2)cc1	-5.9%	-1.4%	?	44.7µM*	-8.4%	1.26µM*	2.24*
CCCCC(CC)CNC(=O)Cn1c(=S)[nH]c2ncccc2c1=O (stereo unspecified)	12.9%	.	.	-4.1%	.	9.6%	.
Fc1ccc(OCCn2cnc(Cl)c2Cl)cc1	16.5%	-5.5%	-24.9%	-30.7%	-2.3%	-46.3%	.

Bioassay records: PubChem BioAssay, National Center for Advancing Translational Sciences (NCATS)
